From PubChem
An excerpt weighted towards active compounds, which were near 19% of everything screened.
TDP1 cell noCPT = qHTS for Inhibitors of human tyrosyl-DNA phosphodiesterase 1 (TDP1): qHTS in cells in absence of CPT; Potency, µM (highest dose often 46.2 µM), usual class: inhibitors; AID 686978, 2013; actives 15% (n = 420,000); DT40 Tdp1-/- hTDP1 cells, no CPT, ATP luminescence, 48 h; note: nearly all actives have a fitted effect of over 55% in size
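Seeded 400 DT40-hTDP1 cells/well (vehicle DMSO, no 20 nM CPT); pinned compounds; ≥48 hr at 37 °C; CellTiter-Glo luminescence as viability measure.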
IL1B secr inh = inhibitors of inflammasome signaling (IL-1 beta secretion); THP-1 LPS/ATP IL-1B secretion, AlphaLISA, 16 h; active compounds read low; activity change, % at 57.5 µM; actives 4.7% (n = 360,000); in the data active = activity change below about -50%; inconclusive = mostly about -30% to -49%
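Secreted IL-1B measured by AlphaLISA bead assay after 16 h compound exposure of THP-1 cells; compounds (final up to 57.5 uM) added 1 h before LPS (250 ng/mL) and ATP (1.25 mM) stimulation; lower signal means less secretion.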
ELG1 DNA repair = inhibitors of ELG1-dependent DNA repair in HEK293T cells | HEK293T ELG1-luciferase reporter, luminescence, 16 h; DNA damage induced by 5-fluorouridine | actives 2.3% (n = 330,000) | Potency, µM (highest dose often 46.1 µM), usual class: inhibitors; note: nearly all actives have a fitted effect of over 55% in size
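Overnight (16 hr) co-exposure of 2,000 cells/well to 5-fluorouridine and compound at 37 °C preceded detection. Luciferase was quantified via ONE-Glo luminescence; loss of signal denotes inhibition.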
TDP1 cell CPT = growth inhibition of DT40 Tdp1-/-;hTDP1 cells with camptothecin (screen for TDP1 inhibitors); chicken DT40 Tdp1-/-;hTDP1 cells + 20 nM CPT, ATP luminescence, 48 h; actives 12% (n = 420,000); Potency, µM (series often up to 46.2 µM), hits mostly inhibitors; AID 686979; note: nearly all actives have a fitted effect of over 55% in size
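Cell growth measured by CellTiter-Glo luminescence after a minimum 48 h, 37 C compound exposure with 20 nM CPT in Tdp1-knockout DT40 cells stably expressing hTDP1, seeded 400/well; qHTS titration format.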
HT1080-NT tox = kills 2HG-producing HT-1080-NT fibrosarcoma cells | HT-1080-NT fibrosarcoma viability, CellTiter-Glo ATP luminescence, 48 h | Potency, µM (titrated, usually from 46.1 µM), hits mostly cytotoxic | actives 1.6% (n = 360,000) | AID 686970;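 note: NT is the 2HG producing partner of a matched IDH1 knockdown line; nearly all actives have a fitted effect of over 55% in size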
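Read-out is CellTiter-Glo luminescence after 10 minutes at room temperature, following 48 hours' compound treatment of HT-1080-NT cells (750 cells/well, RPMI, 5% FBS, 37 degrees C).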
HT1080 IDH1KD tx = HT-1080 IDH1 knockdown cell toxicity (counter line). Potency, µM (titrated, usually from 46.1 µM), actives largely listed as cytotoxic. actives 2% (n = 360,000). HT-1080 IDH1 knockdown viability, ATP luminescence, 48 h
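CellTiter-Glo luminescence after 48 h compound exposure at 37 degrees C of IDH1-knockdown HT-1080 cells in 5% FBS RPMI. %Activity scaled between DMSO wells and cell-free media wells, with curves fitted and assigned curve classes.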
Numbers stand for hits; 0 = inactive; ? = inconclusive; - = not tested or not shown; ! = not confirmed by another sample; [ ] = another dose, or the depositor's remark. Unless noted, calls come from the whole dose curve; as a rule, active = well fitted curve in the direction sought with a large enough effect; inconclusive = small, poorly fitted or top-dose-only effect, or another doubt; inactive = no such curve, though single readings can be large; an effect the other way counts as inactive or inconclusive.

SMILES | TDP1 cell noCPT | IL1B secr inh | ELG1 DNA repair | TDP1 cell CPT | HT1080-NT tox | HT1080 IDH1KD tx
COC(=O)Nc1ccc(S(=O)(=O)NNC(=O)c2c(O)c3ccccc3[nH]c2=O)cc1 | 23µM | 0 | 0 | ? | 0 | 0
COc1ccc(NC(=O)c2ccc(-c3nc(CSc4ccccc4)c(C)o3)cc2)cc1OC | 0 | - | - | ? | - | -
Cc1ccc(NC(=S)Nc2ccc3cn[nH]c3c2)cc1 | 0 | 0 | 0 | 0 | 0 | 0
CCc1ccc(NC(=O)Cn2c(=O)n(CCC(=O)NCCc3ccc(Cl)cc3)c(=O)c3ccccc32)cc1 | 0 | - | - | 0 | - | -
CCCOc1ncnc2c1[nH]c1ccc(OC)cc12 | 8.2µM | 0 | ? | 6.5µM | 0 | 0
c1ccc2c(c1)Cn1nnnc1-2 | 0 | 0 | 0 | 0 | 0 | 0
CCCn1c(=NC(=O)CCS(=O)(=O)c2ccccc2)sc2cc(S(N)(=O)=O)ccc21 | 21µM | 0 | 0 | 21µM | 0 | 0
Cn1c(=O)c(C(=O)COC(=O)c2cc(C3CC3)nc3ccccc23)c(N)n(Cc2ccccc2)c1=O | 16.4µM | 0 | 0 | 20.6µM | 0 | 0
Cc1ccc([N+](=O)[O-])cc1S(=O)(=O)N1CCn2cccc2C1c1ccccc1 (stereo unspecified) | ? | - | - | 21µM | - | -
COC(=O)c1sccc1NC(=O)c1cc2c(s1)CCCC2 | 10.3µM | 0 | ? | 0 | 0 | 0
O=C(CSc1ccccc1)NC1CCCCCC1 | 0 | 0 | ? | 0 | 0 | 0
CC1CCCCN1C(=O)Cn1c(=O)n(-c2ccc(Cl)cc2)c(=O)c2c3c(sc21)CCC3 (stereo unspecified) | ? | - | - | 0 | - | -
CCCCN(CCCNC(=O)C1CCN(S(=O)(=O)N2CCOCC2)CC1)c1ccccc1 | 13µM | 0 | ? | 13µM | 0 | 0
COc1ccc2[nH]c(C(O)C(O)c3nc4c(OC)c(OC)ccc4[nH]3)nc2c1OC (stereo unspecified) | 0.28µM | - | - | 1µM | - | -
COc1ccc(C(=O)N2CCN(c3cccc(C)c3C)CC2)cc1S(=O)(=O)NC1CC1 | 23µM | 0 | ? | ? | 0 | 0
CC(=O)N/C(=C\c1ccccc1)C(=O)OCC(=O)N(CC(C)C)c1c(N)n(Cc2ccccc2)c(=O)[nH]c1=O | 0 | 0 | 0 | 0 | 0 | 0
Cc1ccc(S(=O)(=O)N2CCN(c3ccnc4cc(Cl)ccc34)CC2)cc1 | 23µM | -81 | ? | 23µM | ? | 0
Cn1c(CSCCOc2ccccc2)n[nH]c1=S | 16.4µM | 0 | 0 | 0 | 0 | 0
Cc1ccc(NC(=S)N(Cc2ccccc2)Cc2cccs2)c(C)c1 | 0 | 0 | 0 | 0 | 0 | 0
CC(C)(c1ccc(O)c([N+](=O)[O-])c1)c1ccc(O)c([N+](=O)[O-])c1 | 0 | 0 | - | 0 | 0 | 0
Cn1nc(C(C)(C)C)cc1N1C(=O)CCC1(C)C(=O)Nc1ccc2c(c1)OCCO2 (stereo unspecified) | 0 | 0 | - | 0 | 0 | 0
CC1CCN(S(=O)(=O)c2ccc3c(ccn3CC(=O)NCc3ccccc3F)c2)CC1 | ? | - | - | 20.6µM | - | -
CC1=CS(=O)(=O)CC1Sc1nc2ccccc2[nH]1 (stereo unspecified) | 0 | 0 | 0 | 0 | 0 | 0
CN(C)C(=O)c1cccc(-c2cnc3c(NC=O)cc(-c4cc(F)c(F)c(F)c4)cn23)c1 | ? | 0 | - | ? | 0 | 0
Cc1cccc(NC(=O)c2ccc(-c3nc(CSc4ccccc4)c(C)o3)cc2)c1C | ? | - | - | 5.2µM | - | -
SMILES | TDP1 cell noCPT | IL1B secr inh | ELG1 DNA repair | TDP1 cell CPT | HT1080-NT tox | HT1080 IDH1KD tx
Cn1cnc([N+](=O)[O-])c1S(=O)(=O)Nc1ccccc1 | 15µM | -97 | - | 16µM | 10µM | ?
Cc1ccc(CSCCNC(=O)c2ccc(N(C)S(=O)(=O)c3ccccc3)cc2)cc1 | 15µM | 0 | ? | ? | 0 | 0
CC(C)COC(=O)NCCOC(=O)Nc1cccc(Cl)c1 | 16µM | 0 | 0 | 16µM | 0 | 0
CN(C)S(=O)(=O)c1cccc(NC(=S)NC2CCCCC2)c1 | 0 | 0 | 0 | 0 | 0 | 0
CCCN(CCC)c1nn2c(=O)c(C(=O)NCc3cc(Br)ccc3OC)cnc2s1 | 0 | - | - | 0 | - | -
CCCCn1c(N)c(N(CC(C)C)C(=O)C2CCCO2)c(=O)[nH]c1=O (stereo unspecified) | 0 | 0 | 0 | 0 | 0 | 0
COc1ccc(C(=O)NNC(=O)c2ccc(F)c(S(=O)(=O)N3CCOCC3)c2)cc1 | 0 | 0 | 0 | 0 | 0 | 0
Nc1nsc2ccccc12 | 2.2µM | -99 | 0 | 3.3µM | 2.5µM | 2.5µM
CCOC(=O)c1c(C)nc2c(c1C)/C(=N/O)CC(C)(C)C2 | 23µM | ? | 18µM | ? | ? | 0
Fc1ccc(NCc2nnc(SCc3nnc(-c4ccccc4)o3)n2Cc2ccccc2)cc1 | ? | 0 | 15.8µM | ? | ? | 0
COc1ccc(N2CC(C(=O)Nc3cccnc3)CC2=O)cc1 (stereo unspecified) | 0 | 0 | 0 | 0 | 0 | 0
Cc1ccc(NC(=O)CSc2ncnc3ccccc23)cc1S(=O)(=O)N1CCCCCC1 | ? | -90.0 | ? | 25.9µM | 0 | 0
COC(=O)[C@]12CCCCC=C1N(CCc1ccc(OC)c(OC)c1)C(=O)[C@H](CC(=O)NCCCN1CCCC1=O)C2 | 0 | 0 | - | 0 | 0 | 0
CCCN1C(=O)C(O)(CC(=O)c2cccc(OC)c2)c2ccccc21 (stereo unspecified) | 3.3µM | 0 | 0 | 4.1µM | 0 | 0
O=C1CCN(CCc2ccccc2)CCN1[C@H](CO)c1ccccc1 | 0 | 0 | 0 | 0 | 0 | 0
Cn1nc(-c2ccccc2)c(-c2nc(-c3cccc(C(F)(F)F)c3)no2)c1Cl | 1.6µM | 0 | 0 | ? | 0 | 0
CN(C)CCNC(=O)c1cccc(-c2cnc3c(NC=O)cc(/C=C/c4ccccc4)cn23)c1 | 5.2µM | 0 | - | 3.7µM | ? | ?
CCOC(=O)c1ccc(-c2ccc(/C=C(\C#N)C(=O)Nc3c(C)cccc3Cl)o2)cc1 | 0 | - | - | 0 | - | -
COc1cccc(Cn2c(C)c(CNC3CCCCC3)c(C(=O)O)c2C)c1 | 0 | - | - | 0 | - | -
CC(=O)Nc1ccc(NC(=O)CSc2cn(CC(=O)N(C(C)C)C(C)C)c3ccccc23)cc1 | ? | - | - | 0 | - | -
CC(=O)Nc1ccc(-c2ccnc3c2CC(C(=O)NCC2CC2)O3)cc1 (stereo unspecified) | 8.2µM | 0 | - | 13µM | ? | 16µM
O=C(CN1C(=O)NC2(CCCC2)C1=O)Nc1nc(-c2ccc(F)c(F)c2)cs1 | ? | 0 | 0 | 12µM | 0 | 0
COc1cccc(CCNC(=O)CCc2nnc(-c3cc(C)oc3C)o2)c1 | 0 | 0 | 0 | 0 | 0 | 0
COc1cc2c(oc(=O)c3cc(C)cc(OC)c32)c2c(C3OC(C)C(O)C(C)(O)C3O)ccc(O)c12 (stereo unspecified) | 1.5µM | -101 | - | 1.5µM | ? | ?
Cc1noc(C)c1CSCC(=O)Nc1ccccc1N1CCCC1 | ? | 0 | - | 0 | 0 | 0
Cc1ccccc1Cn1c(CN2CCC(C(=O)NCCN(C)C)CC2)cc2ccccc21 | 4.1µM | - | - | 3.3µM | - | -
CC(=O)OC1CC[C@@]2(C)C(CC[C@@]3(C)C2CC=C2C4CC(C)(C)CC[C@]4(C)CC[C@@]23C)C1(C)C (stereo partly specified) | 0 | - | - | 0 | - | -
